Test [1] concerns Epidermal growth factor receptor (Homo sapiens), P00533 [T790M]. The settings on record: at 1 µM.
In test [2] the test system is Epidermal growth factor receptor (Homo sapiens), P00533 [L858R,T790M]. The following applies: at 0.1 µM.
For test [3] the test system is unchanged. The settings on record: at 1 µM.
The target in test [4] is Ephrin type-A receptor 2 (Homo sapiens) (UniProt P29317). The following applies: at 0.1 µM.
For test [5] the target is unchanged. The following applies: at 1 µM.
The target of test [6] is T1, Ephrin type-A receptor 3 (Homo sapiens) (UniProt P29320).
T1 sequence (whole entry): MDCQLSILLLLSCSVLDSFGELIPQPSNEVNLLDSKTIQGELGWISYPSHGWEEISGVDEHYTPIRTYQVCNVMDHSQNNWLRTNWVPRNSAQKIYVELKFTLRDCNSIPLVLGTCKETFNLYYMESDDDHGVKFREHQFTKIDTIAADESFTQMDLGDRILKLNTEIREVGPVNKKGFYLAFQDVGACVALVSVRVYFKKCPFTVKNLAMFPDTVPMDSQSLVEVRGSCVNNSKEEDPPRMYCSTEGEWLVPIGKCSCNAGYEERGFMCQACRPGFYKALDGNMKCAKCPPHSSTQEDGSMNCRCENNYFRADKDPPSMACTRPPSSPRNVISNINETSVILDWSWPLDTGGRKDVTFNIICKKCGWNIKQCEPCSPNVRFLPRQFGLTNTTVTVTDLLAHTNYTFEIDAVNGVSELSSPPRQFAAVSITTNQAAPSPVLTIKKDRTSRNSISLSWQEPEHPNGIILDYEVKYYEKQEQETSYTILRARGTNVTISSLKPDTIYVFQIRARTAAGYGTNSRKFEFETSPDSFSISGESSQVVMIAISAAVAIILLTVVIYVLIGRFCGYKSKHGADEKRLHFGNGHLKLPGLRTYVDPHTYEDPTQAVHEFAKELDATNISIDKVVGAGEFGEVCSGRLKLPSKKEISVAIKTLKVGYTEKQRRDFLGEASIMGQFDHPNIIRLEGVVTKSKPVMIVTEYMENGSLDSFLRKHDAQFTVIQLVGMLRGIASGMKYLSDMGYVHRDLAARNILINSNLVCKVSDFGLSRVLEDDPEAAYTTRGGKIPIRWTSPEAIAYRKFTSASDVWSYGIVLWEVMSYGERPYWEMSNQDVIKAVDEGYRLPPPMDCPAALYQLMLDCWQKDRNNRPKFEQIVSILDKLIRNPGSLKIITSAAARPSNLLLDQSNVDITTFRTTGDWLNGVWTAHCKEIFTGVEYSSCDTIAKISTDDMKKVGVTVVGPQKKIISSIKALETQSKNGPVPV
The settings on record: at 0.1 µM.

Test [7] deals with T1, Ephrin type-A receptor 3 (Homo sapiens). The settings on record: at 1 µM.
The target in test [8] is Ephrin type-A receptor 4 (Homo sapiens) (UniProt P54764). The settings on record: at 0.1 µM.
Test [9] shares this target. The following applies: at 1 µM.
Test [10] has as its target T2, Ephrin type-B receptor 2 (Homo sapiens) (UniProt P29323).
T2 sequence (whole entry): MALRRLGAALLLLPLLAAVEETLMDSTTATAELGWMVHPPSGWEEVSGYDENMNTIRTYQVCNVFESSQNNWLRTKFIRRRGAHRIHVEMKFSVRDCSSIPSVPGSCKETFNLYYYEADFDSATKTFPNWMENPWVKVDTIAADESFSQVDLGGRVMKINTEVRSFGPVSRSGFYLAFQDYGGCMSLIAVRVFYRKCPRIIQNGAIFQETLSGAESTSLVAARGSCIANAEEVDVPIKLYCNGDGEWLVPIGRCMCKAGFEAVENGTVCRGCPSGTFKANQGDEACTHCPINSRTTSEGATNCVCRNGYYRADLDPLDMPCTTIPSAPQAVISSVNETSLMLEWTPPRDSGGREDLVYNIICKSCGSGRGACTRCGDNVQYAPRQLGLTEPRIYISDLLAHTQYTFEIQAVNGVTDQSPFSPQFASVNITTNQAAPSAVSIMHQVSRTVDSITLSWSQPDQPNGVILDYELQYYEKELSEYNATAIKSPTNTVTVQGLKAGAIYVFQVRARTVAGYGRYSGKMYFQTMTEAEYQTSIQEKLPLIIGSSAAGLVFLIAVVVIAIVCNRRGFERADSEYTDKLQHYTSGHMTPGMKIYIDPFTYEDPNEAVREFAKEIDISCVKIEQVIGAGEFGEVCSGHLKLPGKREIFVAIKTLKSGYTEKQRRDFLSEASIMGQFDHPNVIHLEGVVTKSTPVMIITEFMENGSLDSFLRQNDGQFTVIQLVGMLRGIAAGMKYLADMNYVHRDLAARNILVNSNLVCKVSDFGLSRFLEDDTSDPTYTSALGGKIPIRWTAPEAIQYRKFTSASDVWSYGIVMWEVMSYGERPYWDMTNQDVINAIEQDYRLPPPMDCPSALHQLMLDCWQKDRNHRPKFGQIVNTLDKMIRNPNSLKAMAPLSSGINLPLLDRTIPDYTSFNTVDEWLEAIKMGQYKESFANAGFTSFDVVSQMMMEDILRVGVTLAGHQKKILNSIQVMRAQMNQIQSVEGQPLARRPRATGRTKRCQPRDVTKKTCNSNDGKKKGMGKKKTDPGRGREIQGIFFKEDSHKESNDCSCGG
The following applies: at 0.1 µM.

Test [11] has as its target T2, Ephrin type-B receptor 2 (Homo sapiens). The settings on record: at 1 µM.
Test [12] concerns the target T3, Ephrin type-B receptor 3 (Homo sapiens) (UniProt P54753).
T3 sequence (whole entry): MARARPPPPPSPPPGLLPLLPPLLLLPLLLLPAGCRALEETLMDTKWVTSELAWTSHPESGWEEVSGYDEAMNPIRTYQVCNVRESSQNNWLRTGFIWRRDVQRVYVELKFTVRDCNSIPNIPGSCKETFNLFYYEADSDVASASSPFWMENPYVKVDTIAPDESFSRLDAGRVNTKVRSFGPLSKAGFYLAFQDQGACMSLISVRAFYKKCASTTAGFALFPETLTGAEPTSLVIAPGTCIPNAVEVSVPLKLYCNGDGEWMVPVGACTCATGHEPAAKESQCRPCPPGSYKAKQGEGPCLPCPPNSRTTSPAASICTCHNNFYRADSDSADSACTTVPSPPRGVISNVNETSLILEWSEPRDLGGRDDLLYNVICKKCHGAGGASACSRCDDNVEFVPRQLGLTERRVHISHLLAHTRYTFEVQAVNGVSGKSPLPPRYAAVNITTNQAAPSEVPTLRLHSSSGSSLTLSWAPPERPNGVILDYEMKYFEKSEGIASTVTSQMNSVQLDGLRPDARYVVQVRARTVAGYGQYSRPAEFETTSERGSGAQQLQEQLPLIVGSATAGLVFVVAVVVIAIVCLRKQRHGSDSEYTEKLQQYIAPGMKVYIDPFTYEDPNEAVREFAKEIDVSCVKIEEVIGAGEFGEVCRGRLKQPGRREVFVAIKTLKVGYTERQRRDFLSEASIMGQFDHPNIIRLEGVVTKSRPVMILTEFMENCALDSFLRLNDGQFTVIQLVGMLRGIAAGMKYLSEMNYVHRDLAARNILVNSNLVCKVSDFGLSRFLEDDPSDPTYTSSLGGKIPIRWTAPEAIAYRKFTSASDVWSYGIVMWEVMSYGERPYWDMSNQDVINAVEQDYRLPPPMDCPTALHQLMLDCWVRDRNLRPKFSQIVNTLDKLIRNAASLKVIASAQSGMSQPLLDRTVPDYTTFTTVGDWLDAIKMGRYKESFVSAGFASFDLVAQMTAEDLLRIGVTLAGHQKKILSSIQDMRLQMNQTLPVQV
The settings on record: at 0.1 µM.

Test [13] addresses T3, Ephrin type-B receptor 3 (Homo sapiens). The following applies: at 1 µM.
For test [14], the target named is T4, Ephrin type-B receptor 4 (Homo sapiens) (UniProt P54760).
T4 sequence (whole entry): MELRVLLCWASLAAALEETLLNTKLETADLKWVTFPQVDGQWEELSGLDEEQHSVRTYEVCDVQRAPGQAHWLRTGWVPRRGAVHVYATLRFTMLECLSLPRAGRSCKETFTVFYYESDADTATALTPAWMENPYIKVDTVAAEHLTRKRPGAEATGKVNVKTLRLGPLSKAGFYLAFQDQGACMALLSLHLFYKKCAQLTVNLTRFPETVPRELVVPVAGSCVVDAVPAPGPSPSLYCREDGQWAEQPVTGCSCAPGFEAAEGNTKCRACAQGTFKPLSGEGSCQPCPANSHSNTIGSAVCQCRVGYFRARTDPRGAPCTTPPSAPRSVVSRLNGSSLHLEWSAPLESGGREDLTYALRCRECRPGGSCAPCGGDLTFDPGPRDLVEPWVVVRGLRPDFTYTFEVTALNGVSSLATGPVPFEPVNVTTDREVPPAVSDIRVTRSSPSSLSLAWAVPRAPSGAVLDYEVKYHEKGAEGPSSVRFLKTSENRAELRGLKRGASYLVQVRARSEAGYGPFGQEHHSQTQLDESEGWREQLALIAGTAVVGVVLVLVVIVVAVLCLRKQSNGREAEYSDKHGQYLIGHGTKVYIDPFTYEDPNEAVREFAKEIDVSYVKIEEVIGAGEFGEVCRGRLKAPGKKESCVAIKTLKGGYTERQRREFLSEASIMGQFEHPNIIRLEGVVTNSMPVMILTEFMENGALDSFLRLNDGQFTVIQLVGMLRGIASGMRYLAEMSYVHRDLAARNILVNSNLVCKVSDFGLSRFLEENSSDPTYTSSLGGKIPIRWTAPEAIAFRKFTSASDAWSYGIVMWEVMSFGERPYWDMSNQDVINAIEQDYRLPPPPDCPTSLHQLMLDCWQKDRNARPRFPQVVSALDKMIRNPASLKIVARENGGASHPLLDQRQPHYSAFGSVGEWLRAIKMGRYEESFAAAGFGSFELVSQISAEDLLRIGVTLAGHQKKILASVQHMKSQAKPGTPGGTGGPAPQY
The settings on record: at 0.1 µM.

Test [15] concerns the target T4, Ephrin type-B receptor 4 (Homo sapiens). The following applies: at 1 µM.
In test [16] the target is Receptor tyrosine-protein kinase erbB-2 (Homo sapiens) (UniProt P04626). The following applies: at 0.1 µM.
Sequence of Receptor tyrosine-protein kinase erbB-2 (Homo sapiens) (P04626 whole entry): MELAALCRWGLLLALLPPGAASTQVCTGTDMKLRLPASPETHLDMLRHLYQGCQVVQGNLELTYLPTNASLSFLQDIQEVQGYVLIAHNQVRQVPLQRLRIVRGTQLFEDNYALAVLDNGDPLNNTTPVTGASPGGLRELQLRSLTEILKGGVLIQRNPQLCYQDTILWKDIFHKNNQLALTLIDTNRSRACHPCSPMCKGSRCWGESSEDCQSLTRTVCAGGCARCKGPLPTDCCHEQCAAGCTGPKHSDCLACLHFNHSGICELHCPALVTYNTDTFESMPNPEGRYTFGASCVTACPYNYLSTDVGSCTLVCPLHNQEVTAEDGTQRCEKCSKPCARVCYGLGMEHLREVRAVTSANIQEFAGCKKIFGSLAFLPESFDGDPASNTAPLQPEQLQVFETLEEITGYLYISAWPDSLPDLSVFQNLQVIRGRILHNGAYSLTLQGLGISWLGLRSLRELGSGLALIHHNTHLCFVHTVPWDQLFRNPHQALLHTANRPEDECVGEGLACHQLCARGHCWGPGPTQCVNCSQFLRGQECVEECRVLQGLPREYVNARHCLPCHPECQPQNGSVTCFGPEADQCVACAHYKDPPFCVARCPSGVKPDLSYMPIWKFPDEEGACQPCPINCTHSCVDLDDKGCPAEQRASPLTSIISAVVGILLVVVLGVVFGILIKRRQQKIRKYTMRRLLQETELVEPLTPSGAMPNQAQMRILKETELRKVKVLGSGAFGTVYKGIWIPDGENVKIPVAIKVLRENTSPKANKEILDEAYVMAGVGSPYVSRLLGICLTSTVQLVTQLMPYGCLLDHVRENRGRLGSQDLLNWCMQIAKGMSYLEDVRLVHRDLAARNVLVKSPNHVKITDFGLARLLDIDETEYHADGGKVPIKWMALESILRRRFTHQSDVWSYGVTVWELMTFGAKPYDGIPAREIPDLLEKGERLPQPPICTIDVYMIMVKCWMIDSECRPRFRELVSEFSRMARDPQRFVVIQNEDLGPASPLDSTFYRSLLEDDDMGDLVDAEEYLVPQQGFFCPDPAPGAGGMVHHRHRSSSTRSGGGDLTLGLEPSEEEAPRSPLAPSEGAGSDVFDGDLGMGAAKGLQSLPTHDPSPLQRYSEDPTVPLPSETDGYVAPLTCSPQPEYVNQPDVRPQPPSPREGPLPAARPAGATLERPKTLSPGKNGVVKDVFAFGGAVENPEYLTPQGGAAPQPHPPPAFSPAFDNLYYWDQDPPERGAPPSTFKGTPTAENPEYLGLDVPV
For test [17] the target is unchanged. The following applies: at 1 µM.
Test [18] deals with Receptor tyrosine-protein kinase erbB-4 (Homo sapiens) (UniProt Q15303). The settings on record: at 0.1 µM.
Sequence of Receptor tyrosine-protein kinase erbB-4 (Homo sapiens) (Q15303 whole entry): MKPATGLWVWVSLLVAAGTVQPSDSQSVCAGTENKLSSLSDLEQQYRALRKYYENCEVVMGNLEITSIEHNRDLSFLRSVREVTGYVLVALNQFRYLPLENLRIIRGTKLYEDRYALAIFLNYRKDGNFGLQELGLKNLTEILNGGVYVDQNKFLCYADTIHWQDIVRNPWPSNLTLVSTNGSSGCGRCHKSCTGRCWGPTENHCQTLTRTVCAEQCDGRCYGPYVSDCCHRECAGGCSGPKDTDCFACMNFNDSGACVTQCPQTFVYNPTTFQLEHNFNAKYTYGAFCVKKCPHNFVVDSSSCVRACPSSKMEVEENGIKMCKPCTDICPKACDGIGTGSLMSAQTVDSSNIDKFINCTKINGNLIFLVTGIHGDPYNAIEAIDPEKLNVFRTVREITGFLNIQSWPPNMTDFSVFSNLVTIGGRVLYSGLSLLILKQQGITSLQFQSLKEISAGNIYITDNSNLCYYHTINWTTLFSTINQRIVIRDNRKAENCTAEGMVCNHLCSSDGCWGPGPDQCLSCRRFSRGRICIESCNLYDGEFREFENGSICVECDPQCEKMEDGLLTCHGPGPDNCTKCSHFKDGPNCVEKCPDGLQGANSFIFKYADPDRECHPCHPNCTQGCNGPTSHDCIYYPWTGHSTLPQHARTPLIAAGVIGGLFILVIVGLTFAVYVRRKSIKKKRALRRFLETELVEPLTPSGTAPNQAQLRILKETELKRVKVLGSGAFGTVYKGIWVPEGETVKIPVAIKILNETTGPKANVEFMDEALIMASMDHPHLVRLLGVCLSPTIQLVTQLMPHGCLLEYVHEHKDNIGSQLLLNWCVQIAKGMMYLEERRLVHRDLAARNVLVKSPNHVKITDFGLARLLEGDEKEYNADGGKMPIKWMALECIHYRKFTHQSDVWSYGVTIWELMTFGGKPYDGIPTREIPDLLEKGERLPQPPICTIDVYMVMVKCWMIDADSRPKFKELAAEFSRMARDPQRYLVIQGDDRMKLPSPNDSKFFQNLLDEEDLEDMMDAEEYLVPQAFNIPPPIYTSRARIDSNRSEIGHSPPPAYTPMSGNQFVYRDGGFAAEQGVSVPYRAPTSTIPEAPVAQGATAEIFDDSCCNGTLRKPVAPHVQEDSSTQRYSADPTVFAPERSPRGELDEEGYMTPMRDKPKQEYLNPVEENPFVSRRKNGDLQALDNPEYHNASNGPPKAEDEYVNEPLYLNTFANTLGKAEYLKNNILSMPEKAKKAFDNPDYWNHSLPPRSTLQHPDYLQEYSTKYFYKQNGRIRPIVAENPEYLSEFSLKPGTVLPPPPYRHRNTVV
The target is the same in test [19]. The following applies: at 1 µM.
For test [20], the target named is Tyrosine-protein kinase Fer (Homo sapiens) (UniProt P16591). The following applies: at 0.1 µM.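 Also: reported figures are averaged percent inhibition of FER.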
Sequence of Tyrosine-protein kinase Fer (Homo sapiens) (P16591 whole entry, looked up): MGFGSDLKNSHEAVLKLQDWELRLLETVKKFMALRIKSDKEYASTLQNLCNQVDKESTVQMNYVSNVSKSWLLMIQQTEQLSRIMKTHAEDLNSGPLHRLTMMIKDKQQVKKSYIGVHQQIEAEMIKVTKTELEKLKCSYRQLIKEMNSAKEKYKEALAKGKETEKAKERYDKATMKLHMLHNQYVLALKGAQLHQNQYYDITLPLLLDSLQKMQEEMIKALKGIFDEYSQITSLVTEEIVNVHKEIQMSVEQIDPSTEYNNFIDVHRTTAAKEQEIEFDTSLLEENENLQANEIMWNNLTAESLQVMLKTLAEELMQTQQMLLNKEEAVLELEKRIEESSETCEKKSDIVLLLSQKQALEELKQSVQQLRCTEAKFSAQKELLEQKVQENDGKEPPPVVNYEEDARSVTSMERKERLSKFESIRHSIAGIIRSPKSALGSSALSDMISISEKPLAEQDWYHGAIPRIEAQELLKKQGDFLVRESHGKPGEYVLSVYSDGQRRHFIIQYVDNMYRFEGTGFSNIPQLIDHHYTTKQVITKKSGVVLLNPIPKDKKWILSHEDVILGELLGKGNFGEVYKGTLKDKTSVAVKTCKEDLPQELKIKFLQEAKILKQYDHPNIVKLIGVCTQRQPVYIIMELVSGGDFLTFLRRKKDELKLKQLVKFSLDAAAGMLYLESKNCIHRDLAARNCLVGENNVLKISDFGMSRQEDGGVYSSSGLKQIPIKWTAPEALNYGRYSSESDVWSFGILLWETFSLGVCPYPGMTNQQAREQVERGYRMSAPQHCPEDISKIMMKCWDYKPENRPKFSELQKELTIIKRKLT

Sequence of Epidermal growth factor receptor (Homo sapiens), P00533 [T790M] (P00533 whole entry T790M): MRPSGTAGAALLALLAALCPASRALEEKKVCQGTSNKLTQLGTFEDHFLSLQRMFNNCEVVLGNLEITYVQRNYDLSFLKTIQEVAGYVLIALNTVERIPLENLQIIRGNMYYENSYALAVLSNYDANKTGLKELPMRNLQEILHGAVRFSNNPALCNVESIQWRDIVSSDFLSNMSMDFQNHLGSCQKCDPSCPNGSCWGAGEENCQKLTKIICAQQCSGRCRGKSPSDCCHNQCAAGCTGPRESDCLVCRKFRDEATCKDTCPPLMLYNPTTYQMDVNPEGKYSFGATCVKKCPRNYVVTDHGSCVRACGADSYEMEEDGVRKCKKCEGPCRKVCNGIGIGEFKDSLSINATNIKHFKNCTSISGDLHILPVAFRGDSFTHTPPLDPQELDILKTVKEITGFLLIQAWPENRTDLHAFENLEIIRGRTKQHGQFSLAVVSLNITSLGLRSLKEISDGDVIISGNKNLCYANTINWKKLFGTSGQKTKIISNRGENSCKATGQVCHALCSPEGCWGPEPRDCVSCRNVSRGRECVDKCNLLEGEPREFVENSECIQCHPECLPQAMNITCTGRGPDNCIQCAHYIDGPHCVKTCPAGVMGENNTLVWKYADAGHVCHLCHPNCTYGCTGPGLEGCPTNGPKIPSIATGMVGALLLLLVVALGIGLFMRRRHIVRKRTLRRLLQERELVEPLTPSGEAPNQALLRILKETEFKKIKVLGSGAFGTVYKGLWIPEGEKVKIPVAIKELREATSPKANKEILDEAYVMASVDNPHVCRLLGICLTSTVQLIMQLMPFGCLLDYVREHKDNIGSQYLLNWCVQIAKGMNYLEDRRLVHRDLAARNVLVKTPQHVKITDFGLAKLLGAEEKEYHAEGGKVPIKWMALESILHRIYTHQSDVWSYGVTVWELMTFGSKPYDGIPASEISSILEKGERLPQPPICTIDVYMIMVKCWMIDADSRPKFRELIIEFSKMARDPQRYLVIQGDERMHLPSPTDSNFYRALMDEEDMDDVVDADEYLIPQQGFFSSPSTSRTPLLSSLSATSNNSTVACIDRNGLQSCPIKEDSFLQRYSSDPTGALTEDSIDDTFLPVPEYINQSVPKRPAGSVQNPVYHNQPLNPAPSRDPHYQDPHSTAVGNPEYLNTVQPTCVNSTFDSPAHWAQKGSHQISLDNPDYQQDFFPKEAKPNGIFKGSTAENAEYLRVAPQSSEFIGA

For orientation: inhibition means the change of the read-out against control, counted positive when it falls. Consider `Clc1ccc(CNc2nccc(-c3cnn4ncccc34)n2)cc1`, for which the inhibition in test [1] is -0.46%; in [2] it was 0.01%; in test [3] it was 3.09%; in [4] it was 1.88%; in test [5], 1.02%; in [6], 2.21%. Also, the inhibition in test [7] was 3.84%; in test [8], 5.02%; in test [9], 13%; in [10], 7.93%; in test [11] it was 9.79%; in test [12], 2.09%. For the same compound, the inhibition in test [13] is 2%; in [14] it was 0.83%; in test [15], 0.64%; in test [16] it was -2.69%; in test [17], 2.99%; in test [18], 3.33%. In addition, the inhibition in test [19] was determined as 1.08%; in test [20], 3.91%.
`NC(=O)c1cc(-c2ccc(F)cc2)cc(-c2ccncc2)c1N`: the inhibition was 3.83% in [1]; 0.39% in [2]; -0.62% in test [3]; 0.4% in test [4]; 3.67% in [5]; 4.53% in [6]. The inhibition was 2.83% in test [7]; 10.1% in test [8]; 12.7% in test [9]; 5.78% in test [10]; 8.83% in test [11]; 5.88% in [12]. The inhibition in [13] came out at 5.99%; in test [14], 3.64%; in test [15] it was 3.21%; in [16] it was 4.35%; in test [17], 4.97%; in test [18], 7.7%. The values for the inhibition in [19] and in test [20] were 11.7% and 1.98%, respectively.
Regarding `CS(=O)(=O)CCNCc1ccc(-c2ccc3ncnc(Nc4ccc(OCc5ccccc5)c(Br)c4)c3c2)o1`, the inhibition was 15.8% in [1]; 1.22% in test [2]; -0.73% in [3]; -1.09% in test [4]; -2.25% in test [5]; 1.29% in test [6]. For the same compound, the inhibition in test [7] was 1.45%; in test [8], 7%; in [9] it was 10.9%; in test [10] it was 7.88%; in test [11], 6.61%; in test [12], -1.4%. For the same compound, the inhibition in test [13] was -0.23%; in test [14] it was -1.9%; in test [15], -0.22%; in [16] it was 10.8%; in test [17], 73.5%; in test [18] it was 42.6%. Also, the inhibition in test [19] amounted to 79.8%; in [20] it was 2.74%.
As for `Cc1nnc(-c2ccc(C)c(-c3ccc(C(=O)NCc4ccc(Cl)cc4)cc3)c2)o1`, the inhibition in test [1] was 3.59%; in [2], 1.86%; in test [3], 2.04%; in test [4], -3.78%; in test [5] it was -3.32%; in [6], -0.26%. For the same compound, the inhibition in [7] was -1.93%; in test [8] it was 6.29%; in test [9] it was 5.1%; in test [10], 2.73%; in test [11], 2.23%; in [12], 1.15%. Moreover, the inhibition in test [13] was -1.34%; in test [14] it was -0.5%; in [15], -2.62%; in test [16], 5.39%; in test [17] it was 4.99%; in [18], 3.42%. Further, the inhibition in test [19] worked out at 7.48%; in test [20] it was 3.34%.

The values above are taken from ChEMBL document CHEMBL1961873, “Compounds: GSK PKIS; Assays: Nanosyn kinase panel” (2012).
